Pf apPOL block: Pf-apPOL DNA polymerase inhibition | Recombinant Pf-apPOL, molecular beacon fluorescence, 1.5 h | inhibition, % at 10 µM | 210,000 compounds, 0.25% hits | AID 1794808
mHTT CaM bind: disrupts binding of mutant huntingtin to calmodulin; P42858; AlphaScreen His-mHTT/GST-CaM binding, luminescence; inhibition, % at 15 µM; 190,000 compounds, 3.6% hits
Of the large screens only hits and unclear results are named; the others gave an inactive call. Sampled rows, rich in hits. Any-hit rate of the full collection: about 3.5%. Cut-off read from the data, not from the text of the source: active = inhibition above about 50%; inactive = the rest.

N#CC1=C(N)SC(N)=C(C#N)C1c1ccc([N+](=O)[O-])s1	mHTT CaM bind 67 (no result: Pf apPOL block)
Fc1ccc(CN2CCc3nc(N4CCN(c5ccc(F)cc5)CC4)ncc3C2)cc1	none
Cc1ccc(N2COc3cc4c(cc3C2)OCO4)cc1	none
Cc1cc(C)n(C(CC(=O)O)C(=O)O)n1 (stereo unspecified)	none
CC(=O)N1CCCN(C2=Nc3ccc(C)cc3Oc3ccccc32)CC1	mHTT CaM bind 53.7
CCOC(=O)c1ccc(NC(=O)N2CCC3(CC2)Nc2cc(F)ccc2-n2cccc23)cc1	mHTT CaM bind 56.5
NNC(=O)CNC(=O)c1ccccc1	Pf apPOL block 62
Cc1nn(C2CCS(=O)(=O)C2)c2nc(-c3ccc(F)cc3)cc(C(=O)N3CCCC3)c12 (stereo unspecified)	none
O=C(CC(=O)c1ccccc1O)c1cccc(F)c1	mHTT CaM bind 57
Cc1cccc(NC(=O)CN2C(=O)C(c3ccc(F)cc3)=NC23CCCC3)c1C	none
O=c1nc2sccn2c2ccc([N+](=O)[O-])cc12	none (no result: Pf apPOL block)
Cc1ccccc1Cc1c(C)nc2c(C(=O)NC3CCCC3)cnn2c1C	none
O=C(c1ccco1)N1CCCC2(C1)Nc1ccccc1NC2=NCc1ccccc1 (stereo unspecified)	mHTT CaM bind 84
COc1ccc(C(=O)NC(=O)Nc2ncccn2)cc1	none
O=C(CN1CCc2ccccc2C1C(=O)N1CCCC1)NCc1ccc(C(F)(F)F)cc1 (stereo unspecified)	none
Cn1c(CO)nc2cc(N=Cc3cc(Cl)ccc3O)ccc21	none
COc1ccc(NC(=O)N2CC(C(=O)NC3CC3)C3(CCOCC3)C2)cc1F (stereo unspecified)	none
COc1ccc(CSc2nncn2C)cc1	none
O=C(CSc1nc2c(c(=O)n1-c1ccc(Br)cc1)SCC2)NCc1ccco1	none
CCN1CCN(Cc2c(O)ccc3c2OC(=Cc2cc(Cl)cc4c2OCOC4)C3=O)CC1	mHTT CaM bind 55
COC(=O)c1c[nH]c2ccccc12	none (no result: mHTT CaM bind)
CCN(CC)C(=O)c1cc2cc(Br)ccc2oc1=O	none
N#Cc1ccc(NC(=O)c2sc3ccccc3c2Cl)cc1	none (no result: mHTT CaM bind)
CN1CCN(c2ccc(CNC(=O)C3CCN(c4nnc5ccccn45)CC3)cc2)CC1	none
COc1c(C(C)C)cc(NC(C)=O)cc1C(C)C	none
CCc1ccc(C=C2Oc3c(ccc(O)c3CN(CC)CC)C2=O)cc1	none
COc1ccccc1-n1c(SCC(=O)NCc2cccs2)nc2[nH]ncc2c1=O	none
CN(C)c1ccc(/C=C/c2cc[n+](C)c3ccccc23)cc1	mHTT CaM bind 80
Cc1ccc(N(C(=O)Cc2ccccc2)C2C=CS(=O)(=O)C2)cc1Cl (stereo unspecified)	none
O=C(C(Cc1ccccc1)N1C(=O)c2ccccc2C1=O)N1CCN(c2ccc(F)cc2)CC1 (stereo unspecified)	mHTT CaM bind 51
CCN(CC)c1ccc(C(Nc2ccccn2)c2ccc3cccnc3c2O)cc1 (stereo unspecified)	mHTT CaM bind 100
CC(=O)N1CCC(c2cnn(-c3cccc(C)c3)c2)CC1	mHTT CaM bind 100
COc1c(Br)csc1-c1nnc(-c2cccc([N+](=O)[O-])c2)o1	none (no result: mHTT CaM bind)
CN1CCN(C(=O)c2csc(N3CCN(c4ccccc4F)CC3)n2)CC1	none
Clc1cccc(Cl)c1CNc1ccc2c(c1)OCO2	mHTT CaM bind 69
Cn1nc(CC(=O)Nc2ccc3c(c2)OCO3)c2ccccc2c1=O	none
CC(CCC(=O)N=Nc1c(O)[nH]c2c(Cl)cc(Cl)cc12)C1CCC2C3C(O)CC4CC(O)CCC4(C)C3CCC12C (stereo unspecified)	mHTT CaM bind 67
c1coc(-c2nc3sc(-c4ccco4)nc3s2)c1	mHTT CaM bind 100
Cc1ccccc1CN1CCCN(c2ncccc2-c2nc(C(C)C)no2)CC1	none
Nc1ccc(Nc2ccc([N+](=O)[O-])cc2S(=O)(=O)O)cc1	mHTT CaM bind 52
COc1cccc(C(=O)C=c2[nH]c(=O)c(=Cc3cccs3)s2)c1	none (no result: mHTT CaM bind)
CCN1c2ccc(C)cc2C(=O)NC12CCN(C(=O)c1ccc3c(c1)OCO3)CC2	none
CCNC(=O)C1Cc2ccc(OC)cc2N2CCCCC12 (stereo unspecified)	none

Screening data deposited in PubChem by University of Kansas High Throughput Screening Laboratory.
